Rows were chosen to be rich in hits. Some 11% of all compounds tested hit in one or more screens of this group.
Tau fluor counter: counter-screen for tau fibril formation inhibitors. AID 1463. 280,000 tested, 0.93% active. Potency, µM (top dose mostly 57.7 µM), for inactives: at the top dose activity change, negative = decrease. tau K18 P301L Alexa594 fluorescence, heparin fibrillization; further: potency means the concentration at half of the fitted maximal effect; nearly all actives have a fitted effect of over 55% in size
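Human K18 P301L tau (15 uM unlabeled plus 0.24 uM Alexa 594-labeled, final) in 100 mM sodium acetate pH 7 was mixed with compound and 20 uM heparin and incubated 6 hr at 37 C.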
G9a inh: inhibitors of human histone lysine methyltransferase G9a; Q96KQ7; G9a H3K9 monomethylation, AlphaScreen, 2 h; Potency, µM (doses to about 102 µM), for inactives: at the highest dose activity, negative = inhibition, most hits filed as inhibitors; 350,000 tested, 8.8% active; further: potency means the concentration at half of the fitted maximal effect; nearly all actives have a fitted effect of over 75% in size
Target sequence (Q96KQ7 913-1193 limits assumed): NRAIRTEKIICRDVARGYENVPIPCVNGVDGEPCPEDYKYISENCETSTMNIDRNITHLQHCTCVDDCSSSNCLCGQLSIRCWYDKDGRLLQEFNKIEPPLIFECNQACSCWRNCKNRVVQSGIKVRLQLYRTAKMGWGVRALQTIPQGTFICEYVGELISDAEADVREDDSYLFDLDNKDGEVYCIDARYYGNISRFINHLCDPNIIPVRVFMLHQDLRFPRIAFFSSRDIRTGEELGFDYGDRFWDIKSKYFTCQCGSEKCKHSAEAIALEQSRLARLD
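G9a (20 nM) preincubated 15 min RT with compounds, then 500 nM biotinylated H3K9 peptide and 20 uM SAM added; 2 h RT reaction. Monomethyl-H3K9 product detected by AlphaScreen with anti-H3K9me1 antibody, streptavidin donor and anti-rabbit IgG acceptor beads.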
Tau fibril ThT: blocks human tau fibril formation measured by thioflavin T; recombinant tau K18 P301L (four-repeat tau fragment), heparin-induced fibrillization, ThT fluorescence; AID 1460; 270,000 tested, 2.1% active; Potency, µM (highest dose often 57.4 µM), for the others: at the top dose activity, negative = inhibition, most hits filed as inhibitors; P10636; further: potency means the concentration at half of the fitted maximal effect; nearly all actives have a fitted effect of over 55% in size
Target sequence (P10636 561-689 P618L limits assumed): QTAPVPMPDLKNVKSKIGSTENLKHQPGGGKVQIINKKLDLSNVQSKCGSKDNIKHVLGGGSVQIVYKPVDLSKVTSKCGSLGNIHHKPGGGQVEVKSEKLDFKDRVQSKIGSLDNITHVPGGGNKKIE
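Tau K18 P301L fragment (15 uM unlabeled plus 0.24 uM Alexa 594-labeled) in 100 mM sodium acetate pH 7 with compound, fibrillization induced by 20 uM heparin for 6 hr at 37 C. Thioflavin T (30 uM) added, fluorescence read after 1 hr (ex 450, em 510 nm).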
Sfp PPTase inh: inhibitors of Bacillus subtilis Sfp phosphopantetheinyl transferase. Q9F4F7. Biochemical Sfp PPTase activity, qHTS. Potency, µM, for the others: largest response in the series, negative = inhibition, most hits filed as inhibitors. 310,000 tested, 3.5% active. AID 1490;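 further: the enzyme is Sfp with the accession as filed and its product quenches rhodamine fluorescence; potency means the concentration at half of the fitted maximal effect; 0% = enzyme reaction without inhibitor and -100% = no enzyme wells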
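Sfp 15 nM + cpd, 15 min RT; start w/ rhodamine-CoA 5 uM, BHQ-2-YbbR 12.5 uM (final); 50 mM Hepes pH 7.6, 10 mM MgCl2, 0.01% NP-40, 0.01% BSA; read 525/598 nm at 0 and 30 min.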
FBPA coupling cs: coupling enzyme interference in Giardia aldolase counter-screen; 290,000 tested, 0.67% active; activity change, negative = inhibition, % at 58.2 µM, hits read low; coupling enzyme system counterscreen, AmpLite Red fluorescence; AID 2472; in the data active means activity change below about -30%
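Counterscreen lacking aldolase: glyceraldehyde-3-phosphate coupling-enzyme reagent preincubated 10 min at RT with compound (at 57.5 uM final), then substrate/coupling system with AmpLite Red added; fluorescence read at 525/598 nm after 20 min RT.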
Tau fibril FP: blocks human tau fibril formation measured by polarization | P10636 | K18 P301L tau heparin fibrillization, Alexa594 FP, 6 h | Potency, µM (doses to about 57.7 µM), without a hit: at the highest dose activity, negative = inhibition, actives largely listed as inhibitors | 280,000 tested, 0.39% active; further: potency means the concentration at half of the fitted maximal effect; nearly all actives have a fitted effect of over 55% in size
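Compound effects on tau fibrillization are measured by Alexa 594 fluorescence polarization (ex 555, em 632 nm). K18 P301L tau is used at 15 uM with 0.24 uM labeled tracer, and 20 uM heparin induces aggregation over 6 hr at 37 C.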
* marks the source's active call; other numbers are inactive results; ! = not confirmed by another sample; [ ] = dose if it differs, or a comment. Unless noted, the call rests on the fitted dose curve; in most records, active means well fitted curve in the direction sought with a large enough effect; inconclusive means small, poorly fitted or top-dose-only effect, or another doubt; inactive means no such curve, though single readings can be large; an effect the other way counts as inactive or inconclusive. Unless noted, on the % scale 0 is the no-effect control and ±100 the full control effect.

For COc1ccc2nc(-c3ccc(N(C)C)cc3)sc2c1 the results were Sfp PPTase inh -26.2% and FBPA coupling cs -2.2.
For COc1ccc(S(=O)(=O)c2c(Nc3ccc(C)cc3)sc(C(=O)c3ccc4c(c3)OCO4)c2N)cc1 the results were Tau fluor counter -26.4%, G9a inh -32.9%[59 µM], Tau fibril ThT -2.0% and Tau fibril FP -7.9%.
`C=C(CC)C(=O)c1ccc(OCC(=O)O)c(Cl)c1Cl` gave Tau fluor counter 9.6%, G9a inh 70.8µM*, Tau fibril ThT inconclusive, Sfp PPTase inh 20µM*!, FBPA coupling cs 12.3 and Tau fibril FP 6.0%.
Screening O=C(O)c1ccc(Nc2nc(-c3ccc([N+](=O)[O-])cc3)nc3ccccc23)cc1 returned G9a inh 7.1%, Sfp PPTase inh 50.1µM* and FBPA coupling cs -2.3.
`COc1ccc(NC(=O)Nc2ccc3c(c2)CCC3)cc1OC` gave Tau fluor counter -22.1%, G9a inh 27.6%[59 µM], Tau fibril ThT -10.1%, Sfp PPTase inh -11.0%, FBPA coupling cs 0.8 and Tau fibril FP -4.0%.
Cc1[nH]nc2c1C(c1ccsc1)C(C#N)=C(N)O2 (stereo not drawn) was read as Tau fluor counter -10.1%, G9a inh -21.4%[59 µM], Tau fibril ThT -13.8%, Sfp PPTase inh 6.7%, FBPA coupling cs 2.1 and Tau fibril FP -8.4%.
For COc1ccccc1Nc1ccc([N+](=O)[O-])cc1N the results were Tau fluor counter inconclusive, G9a inh inconclusive, Tau fibril ThT 14.1µM*, Sfp PPTase inh -12.1%, FBPA coupling cs -5.5 and Tau fibril FP 12.9%.
`S=c1[nH]nc(-c2ccc3ccccc3n2)n1-c1ccc(Cl)cc1` gave Tau fluor counter -16.3%, G9a inh inconclusive, Tau fibril ThT -14.5%, Sfp PPTase inh 15.5%, FBPA coupling cs -4.3 and Tau fibril FP 7.1%.
`Cc1ccc(OCCC(=O)NCCc2ccc(S(N)(=O)=O)cc2)cc1` gave Tau fluor counter -7.8%, G9a inh -7.3%[59 µM], Tau fibril ThT -5.6%, Sfp PPTase inh 3.6%, FBPA coupling cs 6.1 and Tau fibril FP -11.2%.
`O=C(CSc1nnc(NC(=O)C2CC2)s1)Nc1ccccc1C(F)(F)F` gave G9a inh 25.6%, Sfp PPTase inh 9.6% and FBPA coupling cs 0.2.
For c1ccc(CNc2nc(-c3cccnc3)cs2)cc1 the results were Tau fluor counter -6.8%, G9a inh 50.1µM*, Tau fibril ThT -12.7%, Sfp PPTase inh 35.5µM*, FBPA coupling cs 0.5 and Tau fibril FP 10.4%.
`COCCNC(=O)CSc1nc(-c2ccccc2C)nc2c1c(=O)n(C)c(=O)n2C` gave Tau fluor counter 0.0%, G9a inh 5.9%[59 µM], Tau fibril ThT -0.9% and Tau fibril FP -3.7%.
C/C(=N\NC(=O)C(=O)Nc1cccc(C(F)(F)F)c1)c1ccc(Cl)s1 was read as Tau fluor counter -15.9%, G9a inh -1.6%[59 µM], Tau fibril ThT -17.3%, Sfp PPTase inh 1.6%, FBPA coupling cs 0.0 and Tau fibril FP inconclusive.
O=C(CSc1nnc(Cc2csc(Nc3cccc(Cl)c3)n2)o1)N1CCc2ccccc21 was read as Tau fluor counter 7.08µM*[quencher], G9a inh inconclusive, Tau fibril ThT inconclusive, Sfp PPTase inh 15.3%, FBPA coupling cs -5.4 and Tau fibril FP 5.8%.
Screening O=S1(=O)CC=C(CSC(=S)NC2CCS(=O)(=O)C2)C1 (stereo not drawn) returned Tau fluor counter 1.9%, G9a inh 44.7µM*, Tau fibril ThT inconclusive, Sfp PPTase inh inconclusive, FBPA coupling cs 0.4 and Tau fibril FP -8.2%.
`O=C1NN(c2ccccc2)C(=O)/C1=C\c1cccc(OC(=O)c2cccs2)c1` gave Tau fluor counter -24.6%, G9a inh inconclusive, Tau fibril ThT 15.8µM*, Sfp PPTase inh 50.1µM*, FBPA coupling cs 4.6 and Tau fibril FP inconclusive.
Screening Cn1c(=O)c2c(nc(N/N=C/c3cccs3)n2C)n(C)c1=O returned Tau fluor counter -9.6%, G9a inh inconclusive, Tau fibril ThT inconclusive, Sfp PPTase inh -6.2%, FBPA coupling cs -9.3 and Tau fibril FP 0.1%.
`C=CCSc1nnc(C)c(/C=C/Nc2ccc(Cl)cc2)n1` gave Tau fluor counter inconclusive, G9a inh inconclusive, Tau fibril ThT inconclusive, Sfp PPTase inh -11.5%, FBPA coupling cs 0.1 and Tau fibril FP 9.7%.
N[C@H](CS)C(=O)O was read as Tau fluor counter -11.5%, G9a inh -0.5%[59 µM], Tau fibril ThT inconclusive, Sfp PPTase inh 31.6µM* and Tau fibril FP inconclusive.
For N#CCCn1c(=O)cnc2cnc(OCc3ccccc3)nc21 the results were G9a inh 9.0%[12.7 µM], Sfp PPTase inh -9.8% and FBPA coupling cs -0.2.
`O=C(Nc1ncc([N+](=O)[O-])s1)c1cccc([N+](=O)[O-])c1` gave Tau fluor counter -14.3%, G9a inh inconclusive, Tau fibril ThT 17.8µM*, Sfp PPTase inh 12.1%, FBPA coupling cs -41.0* and Tau fibril FP 12.7%.
`Cc1ccc(NC(=S)NC(=O)/C=C/c2ccco2)c(O)c1` gave Tau fluor counter -29.8%, G9a inh inconclusive, Tau fibril ThT inconclusive, Sfp PPTase inh inconclusive, FBPA coupling cs -3.6 and Tau fibril FP -0.7%.
For O=C(CSc1nc2ccccc2c(=O)n1Cc1ccco1)c1ccc(F)cc1 the results were Tau fluor counter -24.6%, G9a inh -4.7%, Tau fibril ThT -16.1%, Sfp PPTase inh 31.6µM*, FBPA coupling cs 0.3 and Tau fibril FP -11.6%.
Cc1cc(Oc2ccccc2)nc(NCc2ccccc2)n1 was read as Tau fluor counter -16.8%, G9a inh 59.2%[12.7 µM], Tau fibril ThT inconclusive, Sfp PPTase inh 1.5%, FBPA coupling cs 3.5 and Tau fibril FP -3.7%.
For COc1ccccc1CNCc1ccc(OC)c(OC)c1OC the results were Tau fluor counter -3.7%, G9a inh 10µM*, Tau fibril ThT -2.6%, Sfp PPTase inh inconclusive, FBPA coupling cs -1.8 and Tau fibril FP -3.6%.
Screening Cc1cccc(C(C)(C)C)c1OCCCCN1CCCC1 returned Tau fluor counter -12.3%, G9a inh 10µM*, Tau fibril ThT -14.2%, Sfp PPTase inh -0.3%, FBPA coupling cs 0.6 and Tau fibril FP -2.1%.
For CCOC(=O)c1sc(NC(=O)CCN2CCN(C)CC2)c(C(=O)OCC)c1C the results were Tau fluor counter 4.3%, G9a inh 22.6%[12.7 µM], Tau fibril ThT -1.4%, Sfp PPTase inh 19.7%, FBPA coupling cs 0.6 and Tau fibril FP 5.1%.
For O=C(/C=C/c1ccco1)NC(=S)Nc1ccccn1 the results were Tau fluor counter -22.0%, G9a inh inconclusive, Tau fibril ThT inconclusive, Sfp PPTase inh inconclusive, FBPA coupling cs -3.7 and Tau fibril FP -0.2%.
Cc1[nH]c(C)c(S(=O)(=O)NCc2ccco2)c1C(=O)N1CCCCC1 was read as G9a inh -1.0%, Sfp PPTase inh 9.5% and FBPA coupling cs -0.7.
CCCCCCN(C(=O)CCCCCN1C(=O)NC(c2ccc(Cl)cc2)C(C(=O)OCc2ccccc2)=C1C)C(C(=O)NCCCC)c1ccc(OCC(=O)OC)c(C(=O)OC)c1 (stereo not drawn) was read as Tau fluor counter -11.0%, G9a inh 1.2%, Tau fibril ThT -18.3%, Sfp PPTase inh 26.1%, FBPA coupling cs 0.3 and Tau fibril FP 3.6%.
For COC(=O)c1ccc(CSc2nnc(NCc3ccccc3)s2)o1 the results were Tau fluor counter -9.8%, G9a inh 50.1µM*, Tau fibril ThT -10.5%, Sfp PPTase inh 3.9%, FBPA coupling cs 0.7 and Tau fibril FP 8.2%.

Screening results deposited in PubChem BioAssay by National Center for Advancing Translational Sciences (NCATS).
